Assay outcomes: PubChem, National Center for Advancing Translational Sciences (NCATS)
Chronic BCR inh: qHTS Assay to Find Inhibitors of Chronic Active B-Cell Receptor Signaling. AID 493014, 2011. Potency, µM (highest dose often 46.1 µM), for the others: at the top dose activity change, negative = inhibition, hits mostly inhibitors. ABC-DLBCL IkBa-CBG/CBR reporter, luminescence ratio, 4 h. 340,000 tested, 0.05% active; active = well fitted inhibition curve with a large enough effect in the signal ratio, with a control signal flat, not every such curve was filed as active; inconclusive = small, poorly fitted or top-dose-only effect, or effect the other way, or a change in a side signal; the % refers to the signal ratio;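 note: plate controls were basal doxycycline-induced cells for no effect and cells given 10 µM MG132 for full effect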
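Doxycycline induced both beetle luciferases in TMD8 lymphoma cells; IKK-driven degradation limits the IkappaBalpha-fused green signal, while red luminescence normalises for cell number and nonspecific effects. Compounds tested up to 46 uM, 4 hrs.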
Tb PFK inh-1: qHTS Assay to Find Inhibitors of T. brucei phosphofructokinase; T. brucei PFK, ADP-Glo luminescence; Potency, µM (top dose mostly 57.5 µM), inactives show at the top dose activity, negative = inhibition, usual class: inhibitors; 330,000 tested, 0.17% active; AID 485367, 2010;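 note: 0% = uninhibited 1x PFK enzyme wells and -100% = no-enzyme wells; nearly all actives have a fitted effect of over 60% in size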
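Luminescent ADP detection (ADP-Glo, two-step: ATP depletion then ADP-to-ATP conversion for luciferase) reported PFK activity after 45 min room-temperature reaction of 1.25 nM enzyme with 0.5 mM F6P and 0.1 mM ATP at pH 8.0.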
RGS4 inhibitor: Inhibitors of Regulator of G Protein Signaling (RGS) 4: qHTS; Regulator of G-protein signaling 4 (Homo sapiens), P49798; Transcreener GDP fluorescence polarization, RGS4-accelerated GTP hydrolysis; Potency, µM (titrated, usually from 114 µM), inactives show top-dose activity change, negative = inhibition, most hits filed as inhibitors; 390,000 tested, 0.039% active; note: % is set by controls: 0 for no effect and ±100 for the full control effect; nearly all actives have a fitted effect of over 75% in size
Target sequence (P49798 whole entry, looked up): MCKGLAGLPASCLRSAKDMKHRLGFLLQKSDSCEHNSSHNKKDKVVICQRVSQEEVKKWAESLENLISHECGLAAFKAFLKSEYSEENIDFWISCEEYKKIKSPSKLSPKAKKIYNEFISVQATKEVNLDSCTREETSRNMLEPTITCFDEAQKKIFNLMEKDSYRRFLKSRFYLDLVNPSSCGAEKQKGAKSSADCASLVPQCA
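MLSMR compounds (23 nl, pin-transferred) preincubated 10 min at room temperature with a 500nM (2x) first reagent, then RGS4 at 900nM (2x) plus Transcreener GDP mix added; fluorescence polarization (620/688 nm) read before and after 90 min at 30 °C.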
USP2a inh: qHTS Assay for Inhibitors of Ubiquitin-specific Protease USP2a Using CHOP2 as the Reporter. USP2 core, Ub-CHOP2 coupled fluorogenic reporter, 485/531. 330,000 tested, 0.01% active. AID 463254, 2010. Potency, µM (titrated, usually from 38.3 µM), without a hit: top-dose activity change, negative = inhibition, usual class: inhibitors;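 note: plate controls were DMSO wells for no effect and full inhibition by NEM control for full effect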
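Deubiquitinase activity read as fluorescence (485/531 nm) after Ub-CHOP2 cleavage activates the enterokinase reporter on its substrate; USP2 core 10nM, Ub-CHOP2 and substrate 25nM each, 30min compound preincubation then 60min RT; data normalized to NEM, curves fitted.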
Tb PGK inh: qHTS Assay to Find Inhibitors of Phosphoglycerate Kinase; PGK/GAPDH coupled, Kinase-Glo luminescence, 60 min; Potency, µM (highest dose often 57.5 µM), for the others: top-dose activity change, negative = inhibition, most hits filed as inhibitors; Phosphoglycerate kinase, glycosomal (Trypanosoma brucei brucei), P07378; 380,000 tested, 0.043% active; note: % is set by controls: 0 for no effect and ±100 for the full control effect; nearly all actives have a fitted effect of over 60% in size
Target sequence (P07378 whole entry, looked up): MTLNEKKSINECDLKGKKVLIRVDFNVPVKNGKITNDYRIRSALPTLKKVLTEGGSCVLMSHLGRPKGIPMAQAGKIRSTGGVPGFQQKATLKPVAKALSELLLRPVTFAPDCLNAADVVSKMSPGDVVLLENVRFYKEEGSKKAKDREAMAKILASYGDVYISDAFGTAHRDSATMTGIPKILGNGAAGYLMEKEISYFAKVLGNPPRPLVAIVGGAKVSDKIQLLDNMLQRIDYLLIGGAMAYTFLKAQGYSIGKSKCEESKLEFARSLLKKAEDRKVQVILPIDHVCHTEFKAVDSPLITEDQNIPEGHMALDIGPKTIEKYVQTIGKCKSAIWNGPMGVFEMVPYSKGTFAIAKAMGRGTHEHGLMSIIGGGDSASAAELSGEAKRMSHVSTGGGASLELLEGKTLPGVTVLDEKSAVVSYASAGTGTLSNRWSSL
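Luminescent ATP detection (Kinase-Glo Plus) follows a 60-minute room-temperature incubation, with wells lacking PGK as controls. Buffer: 100 mM TEA (pH 7.6), 5 mM MgCl2, 0.01% Tween-20. Coupling enzyme GAPDH (100 nM final) supplies unstable 1,3-BPG in-well.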
Tb PFK KinaseGlo: Tb PFK orthogonal confirmatory assay using ATP depletion (Kinase-Glo Plus) as an alternative measure of Tb PFK activity: Hit Validation | shares compounds with Tb PFK inh-1 | Tb PFK enzyme, ATP depletion, Kinase-Glo Plus luminescence | Potency, µM (series often up to 57.5 µM), for inactives: at the top dose inhibition | 1,100 tested, 47% active | AID 504636, 2011; calls by dose curve; note: nearly all actives have a fitted effect of over 60% in size
Tb PFK inh-2: Inhibitors of T. brucei phosphofructokinase: Hit Validation; Potency, µM (top dose mostly 57.5 µM), for inactives: at the top dose activity change, negative = inhibition, usual class: inhibitors; purified T. brucei PFK, ADP-Glo luminescence, 45 min; AID 504637, 2011; shares compounds with Tb PFK inh-1; 1,100 tested, 41% active;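 note: plate controls were full PFK enzyme control for no effect and no enzyme control for full effect; nearly all actives have a fitted effect of over 60% in size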
An asterisk follows results filed as active; i = inactive; u = inconclusive; x = no result given; [ ] = dose if it differs, or a comment. This is a sample that favours compounds with a hit; in the whole collection about 0.25% have one here. Unless noted, calls come from the whole dose curve; as a rule, active = well fitted curve in the direction sought with a large enough effect; inconclusive = small, poorly fitted or top-dose-only effect, or another doubt; inactive = no such curve, though single readings can be large; an effect the other way counts as inactive or inconclusive. Potency is the fitted concentration of half-maximal effect.

SMILES	Chronic BCR inh	Tb PFK inh-1	RGS4 inhibitor	USP2a inh	Tb PGK inh	Tb PFK KinaseGlo	Tb PFK inh-2
CCOC(=O)c1ccc(N2N=C(C)/C(=C/C=C/c3ccco3)C2=O)cc1	u	1.2%	-25.2%	-5.2%	6.1%	x	x
O=S(=O)(c1ccccc1)N1CCN(c2nc(-c3ccc(F)cc3)nc3cc(Cl)ccc23)CC1	x	x	-14.9%	x	x	x	x
Cc1sc(N)nc1-c1cccc([N+](=O)[O-])c1	x	x	10.6%	x	x	x	x
CC(=O)Nc1cccc(NC(=S)Nc2ccc(F)c(Cl)c2)c1	u	21.3µM*	-2.3%[56.9 µM]	1.1%	-9.7%	u	u
Cc1cccnc1NC(=S)Nc1ccc(Cl)c(Cl)c1	u	13.5µM*	-44.2%	0.8%	i	u	u
COc1ccccc1C1C(C(=O)Nc2ccccc2)=C(C)Nc2nc(-c3ccccc3)nn21 (stereo not drawn)	x	x	13.6%	x	i	x	x
COc1ccc(-c2csc(NS(=O)(=O)c3ccc([N+](=O)[O-])cc3)n2)cc1	u	u	-28.5%	-8.7%	-10.1%	-32.6%	u
O=S(=O)(Nc1ccccc1F)c1cccc(NC(=S)NCCN2CCOCC2)c1	-9.0%	7.57µM*	-119.2%	-1.2%	i	2.39µM*	3.79µM*
O=C(Nc1ccc(Cl)c([N+](=O)[O-])c1)c1cnccn1	1.5%	-27.1%	-29.7%	-0.5%	-6.5%	x	x
NS(=O)(=O)c1ccc(NC(=S)Nc2cc(Cl)c(Cl)cc2Cl)cc1	-0.7%	u	-19.2%	-0.7%	-1.2%	26.9µM*	u
O=S(=O)(c1ccc(Br)cc1)N1CCN(c2nc(-c3ccccc3)nc3ccccc23)CC1	x	x	-3.1%	x	x	x	x
Cc1nc(SCC(=O)c2ccc(F)cc2)n[nH]1	u	21.3µM*	u	3.9%	-0.2%	u	u
CN(C(=O)Nc1ccc(Cl)c(Cl)c1)c1ccccc1C(=O)O	0.7%	15.1µM*	6.4%	2.2%	7.6%	u	u
Cc1cc(C)c2c(=O)n(CC(=O)NCCCN3CCOCC3)sc2n1	u	8.49µM*	-139.9%	1.4%	i	u	10.7µM*
O=c1c2c([N+](=O)[O-])cc([N+](=O)[O-])cc2sn1Cc1ccccc1	u	2.69µM*	-139.3%	1.9%	-4.6%	u	21.3µM*
COc1cccc2cc(-c3nc(-c4ccccc4)c(C)s3)c(=O)oc12	x	x	-5.6%	x	x	x	x
C=CCn1c(SCC#N)nc2ccc(Cl)cc2c1=O	x	x	22.8%	x	x	x	x
O=C(COc1ccc(Cl)cc1)OCC(=O)c1ccc[nH]1	-0.8%	u	22.5%	-3.2%	-3.5%	18.2%	u
CC(=O)Nc1ccc(S(=O)(=O)NC(CSc2ccc(C(=O)O)cc2[N+](=O)[O-])C(=O)O)cc1 (stereo not drawn)	16.2%	u	-9.4%	3.5%	-6.2%	-26.3%	u
Cc1ccc(NC(=S)NCC2CCN(C(C)c3ccccc3)C2)cc1 (stereo not drawn)	u	0.6%	-36.1%	1.3%	-2.0%	x	x
Cc1ccc(CNC(=O)c2cc3c(=O)n(Cc4ccco4)ccc3nc2C)cc1	x	x	-2.6%	x	i	x	x
COc1ccc(CCNC(=O)CCn2c(=O)c3ccccc3n(Cc3cc(C)ccc3C)c2=O)cc1OC	x	x	-13.4%	x	-2.0%	x	x
O=[N+]([O-])c1ccc(C(c2sc3nc(-c4ccco4)nn3c2O)N2CCC3(CC2)OCCO3)cc1 (stereo not drawn)	-1.0%	x	-18.9%	x	-5.3%	x	x
C=CCSC1=N/C(=C\c2sccc2C)C(=O)S1	u	0.5%	6.2%	-5.5%	4.3%	x	x
COc1cc(Cl)c(C)cc1NC(=O)c1ccc2c(SCC(=O)O)c3c(nc2c1)CCCC3	5.1%	3.3%	-1.2%	1.0%	-28.1%	x	x
SMILES	Chronic BCR inh	Tb PFK inh-1	RGS4 inhibitor	USP2a inh	Tb PGK inh	Tb PFK KinaseGlo	Tb PFK inh-2
N#Cc1ccc2ccn(CC(=O)NC3CCCCCC3)c2c1	-1.2%	-24.5%	34.1%	-1.3%	0.5%	x	x
CCn1c(C(=O)N2CCCC(C(=O)N3CCN(c4cc(C)ccc4C)CC3)C2)cc2sccc21 (stereo not drawn)	x	x	26.8%	x	5.2%	x	x
O=C1N=c2ccccc2=C1c1sc(Nc2ccc(O)cc2)nc1O	u	u	u	u	-8.8%	-2.9%	15.4%
N#C/C(C(=O)Nc1ccc(Cl)cc1)=C(/S)Nc1ccccc1	u	9.53µM*	u	-13.7%	-4.6%	15.1µM*	u
C=CCSC1=N/C(=C\C=C\c2ccco2)C(=O)S1	0.0%	16.9µM*	u	u	u	u	u
CCn1c(C)nc2cc(C(=O)N/N=C/c3cccc(OC)c3O)ccc21	-0.2%	5.2%	-29.3%	-1.4%	-0.5%	x	x
CCCCOC(=O)c1ccc(NC(=O)CSc2nc3c(c(=O)[nH]2)CCCC3)cc1	x	x	-8.2%	x	x	x	x
CC(C)CNC(=O)c1cccc(NC(=O)c2ccc(Cl)c([N+](=O)[O-])c2)c1	-0.5%	23.9µM*	21.1%	0.9%	7.2%	10.7µM*	21.3µM*
COc1cc(O)c2c(=O)c3c(O)ccc(O)c3oc2c1	u	u	-13.2%	-1.2%	i	u	u
O=C(COc1ccc([N+](=O)[O-])cc1)Nc1ccncc1	-0.2%	u	27.7%	0.0%	7.2%	u	u
O=C(NCc1cccc(Cl)c1)c1cc(COc2ccc3ncccc3c2)on1	-23.1%	15.1µM*	-11.2%	2.4%	7.1%	12µM*	13.5µM*
O=C1C2C3C=CC(CO)(O3)C2C(=O)N1c1ccccc1-c1ccccc1 (stereo not drawn)	u	21.3µM*	-134.7%	-1.6%	-1.3%	23.9µM*	u
CCCN1C(=O)c2ccccc2NC1c1ccc(OC)c(COc2ccc([N+](=O)[O-])c(C)c2)c1 (stereo not drawn)	x	x	8.2%	x	x	x	x
O=S1(=O)CCN(Cc2ccc(Cl)c(Cl)c2)CC1	-2.0%	-2.0%	21.8%	-0.7%	3.6%	x	x
NS(=O)(=O)c1ccc(NC(=S)NCc2cccc(Cl)c2)cc1	-1.4%	u	-42.7%	1.9%	i	1.51µM*	2.39µM*
COc1ccc(CNc2nc(Cl)c(C#N)s2)cc1	2.4%	12µM*	-16.4%	-0.6%	-4.0%	7.57µM*	13.5µM*
